Shown is part of a subset that was picked to be rich in hits.
Cycloheximide cs = counter-screen for Shiga toxin inhibitors: cycloheximide protein synthesis inhibition. cell reporter, cycloheximide protein synthesis inhibition counterscreen. max response, %. 300,000 compounds, 12% hits; in the data active = max response mostly above about 13%, no sharp cut-off; inactive = mostly below about 14%; note: read at 38.3 µM for the half of the compounds with a filed dose; 0% is about no effect
Lassa entry inh = inhibitors of Lassa virus binding or cell entry | Lassa virus pseudotype entry inhibition, cell reporter | Potency, µM (titrated, usually from 37.9 µM), without a hit: at the top dose activity change, negative = inhibition, actives largely listed as inhibitors | 300,000 compounds, 1.2% hits | AID 540256; calls by dose curve; tested in HEK293 cells; note: potency is the fitted concentration of half-maximal effect; % is set by controls: 0 for no effect and ±100 for the full control effect; nearly all actives have a fitted effect of over 50% in size
Vaccinia Venus = vaccinia inhibition (Venus reporter); AID 720580; Vaccinia virus Venus reporter expression, fluorescence; 330,000 compounds, 0.46% hits; Potency, µM (series often up to 36.5 µM), for inactives: at the highest dose activity change, negative = inhibition, hits mostly inhibitors; calls by dose curve; tested in A549 cells; note: potency is the fitted concentration of half-maximal effect; % is set by controls: 0 for no effect and ±100 for the full control effect; nearly all actives have a fitted effect of over 30% in size
Shiga inhibitor = Shiga toxin inhibition | 290,000 compounds, 9.2% hits | AID 2315 | inhibition, % at 38.7 µM | Vero cells, Shiga toxin protein synthesis inhibition reporter; in the data active = inhibition mostly above about 28%, no sharp cut-off; inactive = mostly below about 43%; note: 0% is about no effect
VACV mCherry inh = vaccinia inhibition (mCherry reporter); Vaccinia virus mCherry reporter infection, fluorescence; Potency, µM (doses to about 36.5 µM), inactives show at the highest dose activity change, negative = inhibition, most hits filed as inhibitors; 310,000 compounds, 0.63% hits; AID 720579; calls by dose curve; tested in A549 cells; note: potency is the fitted concentration of half-maximal effect; % is set by controls: 0 for no effect and ±100 for the full control effect; nearly all actives have a fitted effect of over 35% in size
Marburg entry inh = inhibitors of Marburg virus binding or cell entry; Potency, µM (doses to about 37.8 µM), for the others: top-dose activity change, negative = inhibition, actives largely listed as inhibitors; AID 540276; 300,000 compounds, 1.8% hits; Marburg virus pseudotyped entry inhibition, cell reporter; calls by dose curve; tested in HEK293 cells; note: potency is the fitted concentration of half-maximal effect; % is set by controls: 0 for no effect and ±100 for the full control effect
Starred values were filed as active, the others as inactive; i = inactive; ? = inconclusive; . = no result given; + = active, no number; [ ] = remark or other dose.

SMILES | Cycloheximide cs | Lassa entry inh | Vaccinia Venus | Shiga inhibitor | VACV mCherry inh | Marburg entry inh
CC(=O)Nc1ccc2c(c1)OCCO2 | 0 | 4% | -12% | -2 | . | 6%
CC(C)N=c1scc(-c2ccco2)n1/N=C/c1ccc(O)c(O)c1 | 43* | . | . | 56 | . | .
COc1cc(C=O)ccc1OCc1ccncc1 | -2 | . | . | -4 | . | .
CCOC(=O)c1c(C)[nH]c(C(=O)COC(=O)C2(C)CC2(Cl)Cl)c1C (stereo not drawn) | 53* | 5% | . | 49 | . | ?
CCCOC(=O)Nc1cccc(C(C)=O)c1 | 12 | -8% | -3% | 5 | -9% | 18%
Cn1c(-c2cccc(Br)c2)n[nH]c1=O | -4 | -5% | -18% | 17 | -20% | -16%[46.1 µM]
CCn1ccnc1CN(C)C(=O)CCc1nnc(CCCc2ccccc2)o1 | 10 | . | . | 20 | . | .
COc1cc(/C=N/NC(=O)c2cccc([N+](=O)[O-])c2)cc(OC)c1O | -2 | . | -2% | 26 | -9% | .
O=C(CSc1ccccn1)Nc1cccc([N+](=O)[O-])c1 | 32* | 22% | -20% | 34* | -15% | 10%[46.1 µM]
O=C(NC(=S)Nc1ccccc1Br)C1CCC1 | 43* | ? | -3% | 50* | i | -16%[46.1 µM]
Cc1cc2c(s1)c1cnn(Cc3ccccc3)c(=O)c1n2C | -4 | . | . | -5 | . | .
Cn1cc([N+](=O)[O-])c(C(=O)Nc2nccs2)n1 | 30* | . | . | 40 | . | .
CCCCOc1ccc(OCCNC(=O)c2ccco2)cc1 | 20 | 2%[46.1 µM] | 12% | 57* | -2% | 3%[46.1 µM]
N#C/C(=C/c1ccc(N2CCOCC2)o1)C(=O)NC1CCCCC1 | 19* | . | . | 36 | . | .
Cc1nnc(SCC(=O)N2CCc3ccccc32)s1 | 20* | 0% | -4% | + | -11% | 7%
CCOC(=O)CC(NC(=O)Cn1nnc(-c2ccc(C(F)(F)F)cc2)n1)c1ccc(C)cc1 (stereo not drawn) | . | 11%[46.1 µM] | -9% | . | -17% | 9%[46.1 µM]
COc1ccc(CN=C(C#N)C2=C(O)c3ccccc3C2=O)cc1 | 12 | . | . | 14 | . | .
N/C(Cc1ccc(Cl)cc1)=N\OC(=O)C1CCCCC1 | 53* | 15% | -5% | 69* | -15% | 20%
O=C(NCc1cccnc1)C1CCCN(S(=O)(=O)c2ccc(Cl)cc2)C1 (stereo not drawn) | 36* | 4% | -20% | 11 | -24% | 8%
COC(=O)C1=C(C)N(Cc2ccccc2)C(=O)NC1c1ccccc1 (stereo not drawn) | . | -20%[14.3 µM] | . | . | . | ?
Cc1nc2ccccc2c2oc(C(=O)N3CCC(N4CCCCC4)CC3)cc12 | -4 | 0% | 6% | -8 | 16% | -9%
O=C(CCN1CCN(C(c2ccccc2)c2ccccc2)CC1)N/N=C/c1ccc(O)cc1O | -5 | ? | ? | -17 | 20µM* | ?
CCOc1ccccc1NC(=O)COC(=O)c1cc[n+]([O-])cc1 | -3 | 13%[46.1 µM] | 13% | 4 | i | 16%[46.1 µM]
CCc1ccc(NC(=O)Nc2ccc3c(c2)CCC3)cc1 | 32* | 28%[46.1 µM] | -13% | 62* | -12% | ?
COc1cc(NS(=O)(=O)c2ccc(NC(=O)CCC(=O)O)cc2)nc(OC)n1 | -1 | 5%[46.1 µM] | -6% | -1 | -12% | 3%[46.1 µM]
SMILES | Cycloheximide cs | Lassa entry inh | Vaccinia Venus | Shiga inhibitor | VACV mCherry inh | Marburg entry inh
O=C(CSc1n[nH]c(-c2ccccn2)n1)Nc1ccccc1F | 2 | . | ? | 12 | 28µM* | ?
CCCc1nnc(NC(=O)Cc2coc3cc(C)cc(C)c23)s1 | . | 0%[46.1 µM] | -5% | . | -2% | -4%[46.1 µM]
COC(=O)c1ccc(CSc2nc(N)cc(N)n2)cc1 | 36* | 23% | . | 53* | . | -3%
CCCN(CCC)CCNC(=O)c1sc2nc3n(c(=O)c2c1C)CCCCC3 | . | -16%[46.1 µM] | -6% | . | -1% | .
Cc1cccc(Nc2nc(-c3ccc4c(c3)OCCO4)cs2)c1 | 44* | ? | -18% | 120* | -25% | ?
CC(C)(O)C1CC[C@@](C)([C@@H]2CC[C@]3(C)[C@H]2[C@H](O)CC2[C@@]4(C)CCC(O)C(C)(C)C4C(OC4OC(CO)C(O)C(O)C4O[C@@H]4OCC(O)C(O)C4O)C[C@]23C)O1 (stereo partly drawn) | . | . | -4% | . | i | .
O=C(NC1=NCCS1)c1cc2ccccc2o1 | 18* | ? | . | 17 | . | ?
COC(=O)c1cc(NC(=O)c2cc(-c3ccc(C(F)(F)F)cc3)oc2C(F)(F)F)ccc1N1CCOCC1 | 1 | ? | -14% | 3 | -17% | 11µM*
COc1ccc(NC(=O)c2c(Nc3ccccc3)sc(C(=O)c3ccc(F)cc3)c2N)cc1 | 7 | 13µM* | ? | 39 | ? | 6.3µM*
COc1cc2c(cc1OC)CN(C(=O)c1ccc(OC)c(S(=O)(=O)N3CCOCC3)c1)CC2 | 24* | -8% | -13% | 38 | -1% | -2%
Cc1ccc(NC(=O)CCn2nnc3ccccc32)c(C)c1 | -3 | 21% | -4% | -10 | -3% | ?
Cc1csc(NC(=O)CSc2nnnn2C)n1 | 25* | 28% | -7% | 53* | i | ?
O=C(c1cc(-c2ccccc2)nc2ccccc12)N1CCOCC1 | -6 | 3% | -1% | -11 | -9% | 10%
COc1cc(CNc2ccc3[nH]c(=O)[nH]c3c2)ccc1OCc1ccccc1F | 19* | -10%[46.1 µM] | ? | 37* | ? | ?
O=C(Oc1ccc(C(=S)N2CCC(O)CC2)cc1)c1ccc(Cl)cc1 | 37* | 5%[46.1 µM] | -13% | 35 | -2% | 20%[46.1 µM]
O=C(/C=C/c1ccco1)Nc1ccc(F)cc1 | . | -16%[46.1 µM] | 0% | . | 0% | .
CCOc1ccc(C(=O)c2cn(CC(=O)Nc3ccc(C)c(C)c3)c3ccc(OCC)cc3c2=O)cc1 | . | 1%[46.1 µM] | -11% | . | -13% | 1%[46.1 µM]
COc1cc(NCc2ccc3nc(N)nc(N)c3c2C)cc(OC)c1OC | 0 | . | . | -2 | . | .
Cc1cc(C(=O)CSc2nc(N)cc(=O)[nH]2)c(C)n1CC1CCCO1 (stereo not drawn) | . | -20%[46.1 µM] | 0% | . | -19% | -4%[46.1 µM]
c1ccc2c3nnc4n(c-3nc2c1)CCCS4 | 30* | 9% | -7% | 54 | i | 20%
Cc1ccc(-c2nc(CSCC(=O)N3CCOCC3)c(C)o2)cc1 | 33 | 2% | . | 73* | . | -14%
CC(=O)Oc1ccc2c(=O)c(-c3nc4ccccc4s3)coc2c1 | 60* | 1% | -8% | 95* | i | ?
CC(NC(=O)[C@H](NC(=O)[C@@H]1Cc2ccccc2CN1)c1ccccc1)c1ccccc1 (stereo partly drawn) | 7 | . | -7% | 14 | -4% | .
COc1ccc(CNC(=O)c2cccs2)cc1 | 4 | -10% | . | 23 | . | -2%
Oc1cc(-c2nc3ccccc3s2)cc2c1OCCN(Cc1cn[nH]c1-c1ccc(Cl)cc1)C2 | . | . | -10% | . | -22% | .
SMILES | Cycloheximide cs | Lassa entry inh | Vaccinia Venus | Shiga inhibitor | VACV mCherry inh | Marburg entry inh
Cc1ccccc1-c1nc2ccccc2[nH]1 | 46* | -4% | -6% | 95* | . | ?
CN(C)c1ccc(/C=C/c2ccc3cc(F)ccc3n2)cc1 | . | . | -6% | . | -23% | .
CCCCC(=O)OCc1cc(=O)n2nc(C3CC3)sc2n1 | . | 27%[46.1 µM] | -8% | . | -8% | .
Cc1nn(-c2ccc(Cl)cc2)c2nc(-c3cccnc3)cc(C(F)(F)F)c12 | . | -5%[46.1 µM] | -11% | . | -9% | -2%[46.1 µM]
Cc1cc(NC(=O)c2ccco2)ncc1NC(=O)CCc1ccccc1 | 28* | -2% | -23% | 33 | i | -1%[46.1 µM]
CC(=O)Nc1ccc(S(=O)(=O)N/N=C/c2ccc(C)s2)cc1 | 48* | ? | -17% | 73* | -7% | -1%

Assay outcomes (PubChem)
